IP6K1 inhibitor: inhibitors of human IP6K1; Q92551; IP6K1 kinase, ADP-Glo luminescence, 2 h; stronger effect = lower value; activity change, % (series mostly up to about 58 µM); hit rate 0.81% among 140,000; AID 1645851; in the data active means activity change below about -25%
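ADP-Glo luminescence measures ADP made by human IP6K1 during a 2 h RT reaction with ATP/IP6 (mix at 1.3 mM/130 uM); top library doses 57.5 and 19.1 uM final.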
KDM5B inhibitor: inhibitors of human KDM5B histone demethylase | Q9UGL1 | KDM5B demethylase, FDH-coupled NADH fluorescence (FDH is formaldehyde dehydrogenase) | Potency, µM (top dose mostly 57.7 µM), usual class: inhibitors | hit rate 2.6% among 220,000 | AID 1347165; active means well fitted inhibition curve with a large enough effect; inconclusive means small, poorly fitted or top-dose-only effect; inactive means no such curve, though single readings can be large or run the other way; further: nearly all actives have a fitted effect of over 70% in size
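qHTS format, multiple compound concentrations. Buffer 50 mM HEPES pH 7.5/0.01% Tween-20; 200 nM KDM5BΔAP final; 10 min compound preincubation; substrate-mix levels 12.5 µM peptide, 25 µM α-KG, 0.25 mM NAD⁺; 30 min RT; ΔRFU.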
Of the large screens only hits and unclear results are named; the others gave an inactive call. In the library only some 2.8% were active in any assay of this set; here they are far more common.

COc1ccc(N2CCN(C(=O)c3cc(NC(C)=O)cc4nc(C)ccc34)CC2)cc1	KDM5B inhibitor inconclusive
COCCOCC1(CNC(=O)c2nc3ccccc3[nH]2)C[C@@H](O)[C@@H](O)C1 (stereo partly specified)	KDM5B inhibitor 31.6µM
CCCN1CCN(C(=O)c2ccc(-c3ccc(N4CCCCC4)nc3)cc2)CC1	KDM5B inhibitor 25.1µM
Nc1ccc2c(N3CCCCC3)ncnc2c1	KDM5B inhibitor inconclusive
COc1cc(OC)cc(OCc2nc3c(n2Cc2ccccc2)C(=O)N(Cc2ccccc2F)CCN3)c1	none
O=C(c1cc(-c2ccccc2)n[nH]1)N1CCN(C(=O)c2ccc(Br)o2)CC1	none (no result: IP6K1 inhibitor)
Cn1ncc2c(C(=O)NCc3ccccc3Cl)cc(-c3ccccc3C(F)(F)F)nc21	none (no result: KDM5B inhibitor)
COc1ccc(C(NC(=O)c2cccc(OC(F)F)c2)C2CC(O)C2)cn1 (stereo unspecified)	none
Cc1c(OCC(=O)OC(C)(C)C)ccc2c(-c3ccccc3)cc(=O)oc12	none (no result: IP6K1 inhibitor)
Fc1ccccc1-c1noc(N2CCOCC2)n1	none
C=CCOc1ccc(CN(C)CC(=O)NC(=O)NCc2cccs2)cc1	none (no result: IP6K1 inhibitor)
O=C(c1cccc(Cl)c1)N1CCN(C(=O)c2cccc(-c3ccccn3)c2)CC1	none (no result: KDM5B inhibitor)
CNC(=O)c1cccn2nccc12	KDM5B inhibitor 32µM
COc1ccc(Nc2ccnc(N3CCN(C(=O)NC4CCCC4)CC3)n2)cc1	none (no result: KDM5B inhibitor)
CC1CCC(Nc2ncncc2-c2nc(-c3ccccc3)no2)CC1 (stereo unspecified)	none
CC(=O)Nc1c(-c2ccccc2)c(C)nn1-c1ccc(C(=O)NCc2ccccc2)cc1	none (no result: IP6K1 inhibitor)
COc1cc2c(=O)c(S(=O)(=O)c3ccc(F)cc3)cn(Cc3ccc(Cl)cc3)c2cc1OC	none
CCOC(=O)c1c(NC(=O)/C(C#N)=C/c2ccc(OC)cc2)sc2c1CCC2	none
COc1ccc(-n2cc(CN3CCC(CO)CC3)c(-c3cccc(F)c3)n2)cc1	KDM5B inhibitor inconclusive
C[S+](=O)([O-])N1CCC(Cn2ccc3c(N4CCOCC4)nc(-c4ccc(F)cc4)cc32)CC1	none
c1cnn(-c2ccc(-c3n[nH]c(C4CCOCC4)n3)cc2)c1	none
COc1cc2c(cc1OC)C(C[C@H]1CN(C(=O)c3ccc(N(C)C)cc3)CC[C@H]1CC(=O)O)=NCC2	KDM5B inhibitor 28.2µM
CC(C)CN[C@H]1CO[C@H]2[C@@H]1OC[C@@H]2Nc1nccc(-c2cccs2)n1	KDM5B inhibitor 31.6µM
C=C1CC[C@H]2[C@@](C)(CCC[C@@]2(C)C(=O)O)[C@@H]1CCC(C)CCO (stereo partly specified)	none (no result: KDM5B inhibitor)
NC(=O)CN1CCC(C(=O)NCc2cn3cccnc3n2)CC1	KDM5B inhibitor 28.2µM
Cc1cccc(C(=O)Nc2ccc(OC(=O)c3ccc4c(c3)NC(=O)CCS4)cc2)c1	none (no result: IP6K1 inhibitor)
N#Cc1cccc(C(=O)NCc2nnc3ccc(-c4ccc(F)cc4)nn23)c1	KDM5B inhibitor 28µM
O=C(c1ccc2nc(-c3ccc(F)cc3)cn2c1)N1CCC(F)CC1	KDM5B inhibitor 28.2µM
COc1ccccc1Nc1ncc2c(n1)CN(C(=O)Cc1ccc3c(c1)OCO3)CCN2	KDM5B inhibitor inconclusive
O=C(NCc1ccc(F)cc1)c1cc(Br)cn2ccnc12	KDM5B inhibitor 32µM
CCN(CC)c1cc(CCC(=O)NCc2ccc(Cl)cc2)ccn1	KDM5B inhibitor 22.4µM
O=C(CN1C(=O)C2(CCCCC2)C1c1ccccc1)NCCN1CCCC1 (stereo unspecified)	none (no result: KDM5B inhibitor)
CCn1ccc(C(=O)N2CCN(c3cc(-c4ccc(Cl)cc4)[nH]n3)CC2)n1	none
Cn1nc(C(=O)NCCc2ccc(Cl)cc2)c2c1-c1ccccc1SC2	KDM5B inhibitor inconclusive
CC(C)NC(=O)c1cn2cc(-c3ccc(F)cc3)sc2n1	none (no result: KDM5B inhibitor)
CC(C)c1cc(C=O)c(O)c(C=O)c1	none (no result: IP6K1 inhibitor)
CCOC(=O)c1cnc2c(C)cc(C)cc2c1Nc1cccc(O)c1	none (no result: IP6K1 inhibitor)
Cn1ncc2c(C(=O)NCc3ccncc3)cc(-c3ccc(F)cc3)nc21	KDM5B inhibitor 79µM
CCCc1noc(-c2ccn3c(CNC(=O)c4cc(Cl)ccc4F)nnc3c2)n1	none
OCC1CN(c2ccncn2)CC12CCN(Cc1cccc(F)c1F)CC2 (stereo unspecified)	none
CCOc1cc(-c2noc(-c3nnn4c3COC(c3ccc(F)cc3)C4)n2)ccc1OC (stereo unspecified)	KDM5B inhibitor 25.1µM
c1cc(N2CCCCC2)ccc1-c1n[nH]c(C2CCOC2)n1 (stereo unspecified)	KDM5B inhibitor 22µM
Cc1ccc2c(C(=O)N3CCOCC3)cc(NC(=O)C3CCC3)cc2n1	KDM5B inhibitor 22.4µM
O=C(Cc1ccc2c(c1)OCO2)N1CCNc2cnc(Nc3cccc(F)c3)nc2C1	KDM5B inhibitor 31.6µM
Cc1cccc(-c2nc3ccc(C(=O)NCc4cccnc4)cc3o2)n1	none (no result: KDM5B inhibitor)
CN(C)CCCOc1ccc(-c2cnc(N)cn2)cn1	KDM5B inhibitor 32µM
O=C(NCCc1ccc(Cl)cc1)c1ccc2nnc(-c3cccc(C(F)(F)F)c3)n2c1	none (no result: KDM5B inhibitor)
Cc1ccc2c(c1)c(C(=O)N[C@H](c1cnn(C)c1)C1CC(O)C1)nn2C (stereo partly specified)	KDM5B inhibitor 28µM
CN(C)c1ccc(C(=O)N[C@H]2C[C@@H](c3nc(-c4ccc5ccccc5c4)no3)N(C)C2)cc1	KDM5B inhibitor 35µM
CCc1noc(-c2ccn3c(CNC(=O)c4cc(Cl)ccc4OC)nnc3c2)n1	none
COCCN1Cc2ccc(NCC(C)C)nc2C(C)(C(=O)Nc2cccc(F)c2)C1 (stereo unspecified)	KDM5B inhibitor 32µM
COc1ccc(OC)c(-c2csc(NC(=O)c3nn(C)c(=O)c4ccccc34)n2)c1	none (no result: IP6K1 inhibitor)
COc1ccc(NC(=O)Cc2c[nH]c3ncc(-c4ccccc4)cc23)cn1	KDM5B inhibitor inconclusive
CC1C(=O)CCN(C2CC2)C1C (stereo unspecified)	none (no result: IP6K1 inhibitor)
CCn1nccc1C(=O)N1CCC(c2nc(CCOc3cccc(C)c3)no2)C1 (stereo unspecified)	none (no result: KDM5B inhibitor)
O=C(NCc1ccccc1F)c1cc(Br)cn2ccnc12	KDM5B inhibitor 22µM
Cc1ccc(SCCNC(=S)Nc2ccc(Cl)cc2C)cc1	none (no result: IP6K1 inhibitor)
COc1ccc(Nc2ccnc(N3CCN(C(=O)c4cccc(Cl)c4)CC3)n2)cc1	none (no result: KDM5B inhibitor)
CC(C)N1C(=O)CO[C@H]2CCN(Cc3ccccn3)CC[C@@H]21	KDM5B inhibitor 35.5µM
CC1(O)CCCN(c2ccc(-c3nc(CCCc4ccccc4)no3)cn2)C1 (stereo unspecified)	KDM5B inhibitor 22.4µM
COc1ccc(OC)c(-c2cc(-c3cccs3)nc3c(C)noc23)c1	KDM5B inhibitor 40µM
CCOc1ccccc1CNC(=O)c1cc2n(n1)CC(c1ccc3c(c1)OCO3)OC2 (stereo unspecified)	KDM5B inhibitor 32µM
CCOc1ccccc1C(=O)Nc1ccc(OC)c2ncccc12	none (no result: IP6K1 inhibitor)
CCNc1ncnc2c1CN(C1CCNCC1)C(=O)CN2C	KDM5B inhibitor 56µM
CCc1cccc(NC(=O)N2CCc3c(nc(-c4ccc(OC)cc4)[nH]c3=O)C2)c1	KDM5B inhibitor inconclusive
O=C(CSC12CC3CC(CC(C3)C1)C2)NC1CCCN(c2ncccn2)C1 (stereo unspecified)	none
Cc1ccc2c(c1)CCCN2C(=O)c1cc(C)nc2ccccc12	none (no result: IP6K1 inhibitor)
CC[C@H](C)[C@H](N)C(N)=O	none (no result: IP6K1 inhibitor)
O=C(c1ccccc1-c1nn[nH]n1)N1CCN(CCN2CCOCC2)CC1	none
COc1cccc(CNC(=O)c2cc(-c3cc(Cl)cc(Cl)c3)nc3c2cnn3C)c1	none (no result: KDM5B inhibitor)
N#Cc1ccc(COc2ccccc2C(=O)Nc2ccccc2)cc1	none (no result: IP6K1 inhibitor)
